In the library only some 2.5% were active in any assay of this set; here they are far more common.
Cruzain Triton: qHTS Assay for Promiscuous and Specific Inhibitors of Cruzain (with detergent) | Cruzipain (Trypanosoma cruzi), P25779 | purified cruzain, Z-FR-AMC fluorescence, 0.01% Triton | Potency, µM, actives largely listed as inhibitors | hit rate 0.43% among 200,000 | AID 1478, 2009; further: nearly all actives have a fitted effect of over 40% in size
Target sequence (P25779 123-467 limits assumed): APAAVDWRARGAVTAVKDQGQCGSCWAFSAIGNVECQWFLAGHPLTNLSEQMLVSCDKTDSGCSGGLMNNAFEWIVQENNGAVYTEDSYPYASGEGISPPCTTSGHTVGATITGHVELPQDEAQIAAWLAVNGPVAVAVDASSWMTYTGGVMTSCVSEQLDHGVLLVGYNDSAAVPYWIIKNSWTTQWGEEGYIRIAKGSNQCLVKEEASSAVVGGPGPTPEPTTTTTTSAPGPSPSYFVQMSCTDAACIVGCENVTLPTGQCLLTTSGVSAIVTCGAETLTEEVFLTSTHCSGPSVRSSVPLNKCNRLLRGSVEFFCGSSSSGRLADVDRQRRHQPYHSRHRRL
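Purified cruzain (1.5 nM final) was preincubated with compounds for 15 min at room temperature in 100 mM sodium acetate pH 5.5, 5 mM DTT, 0.01% Triton X-100. Reaction started with 2 uM Z-FR-AMC; AMC fluorescence change over 60 s gave activity.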
Cruzain inh noDet: qHTS Assay for Promiscuous and Specific Inhibitors of Cruzain (without detergent) | Cruzipain (Trypanosoma cruzi), P25779 | purified cruzain, Z-FR-AMC fluorescence, no detergent | Potency, µM, usual class: inhibitors | hit rate 2.3% among 200,000 | AID 1476, 2009; further: nearly all actives have a fitted effect of over 40% in size
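Detergent-free condition (0.00005% Triton X-100) in acetate buffer pH 5.5 with DTT. 1.5 nM enzyme and compound were pre-mixed 15 min, then 2 uM Z-FR-AMC substrate added; reaction progress from fluorescence change between first and third reads (60 s).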
Large screens that a line does not name were inactive; ! = not confirmed by another sample. The call rests on the fitted dose curve; in most records, active means well fitted curve in the direction sought with a large enough effect; inconclusive means small, poorly fitted or top-dose-only effect, or another doubt; inactive means no such curve, though single readings can be large; an effect the other way counts as inactive or inconclusive.

O=C(/C=C/c1ccc2c(c1)OCO2)Nc1nc2ccccc2s1	none
CCOc1ccc(Cn2c(CNS(=O)(=O)c3ccc([N+](=O)[O-])cc3)nc3cccnc32)cc1	none
COc1ccccc1C(=O)c1c(N)c(-c2nc(-c3ccccc3)cs2)c2ccccn12	Cruzain inh noDet 10µM
C/C(=N\NC(=O)CNc1cccc(C)c1)c1ccc(Br)s1	none
N[C@@H](Cc1cc(I)c(Oc2ccc(O)c(I)c2)c(I)c1)C(=O)O	Cruzain Triton inconclusive, Cruzain inh noDet 13µM!
CCc1ccc(-n2nc(C)c3c(C)cc(=O)n(CC(=O)Nc4ccc(C(C)=O)cc4)c32)cc1	none
CCOc1ccccc1Nc1nc(-c2sc(NC(=O)c3ccccc3)nc2C)cs1	Cruzain inh noDet 13µM
Cc1[nH]c2c(C)cccc2c1CCNC(=O)c1ccc2c(c1[N+](=O)[O-])C(=O)c1ccccc1C2=O	Cruzain inh noDet 7.9µM
Cc1ccc2c(c1[N+](=O)[O-])C(=O)c1ccccc1C2=O	none
O=C(NCc1cn2ccsc2n1)c1c(F)cccc1Cl	Cruzain inh noDet 20µM
C=CC(=O)OCC(CO)(COC(=O)C=C)COC(=O)C=C	none
Cn1c(=O)c(-c2cccs2)nc2cncnc21	none
COc1ccccc1NC(=O)COc1ccc(/C=N/NS(=O)(=O)c2ccc(C)cc2)cc1	none
Cc1nn(C(C)(C)C)c(OC(=O)c2cccc(F)c2)c1Sc1ccccc1	none
CCCC(=O)N1c2nc(-c3ccco3)nn2C2(CCCCC2)[C@@H]2CCCC[C@@H]21	none
Cc1c(NC(=O)c2ccccc2)cccc1[N+](=O)[O-]	none
CC(C)(C)OC(=O)N1CCC(c2c(C(=O)N3CCN(c4ncccn4)CC3)cnn2-c2ccc(F)cc2)CC1	none
C[N+]1(CCCC[N+]2(C)CCCCCCC2)CCCCCCC1	none
CCOc1ccccc1NC(=O)C(C)Sc1cc(-c2ccccc2)nc(C)n1 (configuration not stated)	none
CCOC(=O)c1c(C)n(-c2ccc(OC)cc2)c2ccc(OC(=O)COc3ccccc3)cc12	none
O=C(Cn1c(=O)n(Cc2ccc3c(c2)OCO3)c(=O)c2ccccc21)N1CCCc2ccccc21	Cruzain inh noDet 32µM
CCOCCc1nnc(NC(=O)C(=O)c2cc(C)n(-c3ccc(C)c(C)c3)c2C)s1	Cruzain inh noDet inconclusive
CCOc1ccc(NC(=O)CSC2=Nc3ccccc3C3=NC(CCC(=O)NCc4cccs4)C(=O)N23)cc1 (configuration not stated)	none
COc1ccc(-c2cc(=O)n(-c3ccc([N+](=O)[O-])cc3)[nH]2)cc1	Cruzain inh noDet inconclusive
c1ccc(C2=Nc3ccccc3OC2)cc1	none
CN(C)C(=O)c1ccc2c(c1[N+](=O)[O-])C(=O)c1ccccc1C2=O	none
COc1ccccc1CNC(=O)CCCn1nc(C)c2sc3ccccc3c2c1=O	Cruzain inh noDet 10µM
O=C1c2ccccc2C(=O)N1c1ccc(Cl)cc1	Cruzain Triton inconclusive
CCCC(=O)OCCNc1cc(SCc2ccco2)c2nonc2c1[N+](=O)[O-]	Cruzain Triton 25.1µM
Cc1nc(NC(=O)c2ccccc2)sc1-c1csc(NCCc2ccccc2)n1	Cruzain inh noDet inconclusive
C/C(=N\N=C(/N)SC1CC(=O)N(c2ccc(Cl)c(Cl)c2)C1=O)c1cccs1 (configuration not stated)	Cruzain inh noDet 32µM
Cc1ccccc1C(=O)Nc1c(C)nc2ccccn2c1=O	none
C(=N\Nc1nc(-c2ccccc2)cs1)/c1cccs1	Cruzain inh noDet 25µM
COc1ccccc1Nc1nc(-c2sc(NC(=O)c3ccccc3)nc2C)cs1	Cruzain inh noDet inconclusive
COc1ccc2nc(-c3ccc(N)cc3)[nH]c2c1	Cruzain Triton 28µM, Cruzain inh noDet 10µM
Cc1ccc([N+](=O)[O-])cc1S(=O)(=O)N(C(=O)c1ccncc1)c1ccc2oc3c(c2c1)CCCC3	Cruzain inh noDet 13µM
O=C1OCCN1C(=O)[C@H]1[C@H](c2ccc([N+](=O)[O-])cc2)C(c2cccc(Cl)c2)=NN1c1ccccc1	Cruzain inh noDet 11µM
CCc1cccc(C)c1NS(=O)(=O)c1c(C(=O)N2CCC(C)CC2)c(C)n(C)c1C	Cruzain inh noDet inconclusive
C/C(=N\NC(=O)c1ccc(Cl)c(Cl)c1)c1ccc(Br)s1	Cruzain inh noDet 25.1µM
N#C/C(=C/c1ccc(Oc2ccc([N+](=O)[O-])cn2)cc1)C(=O)N1CCOCC1	Cruzain inh noDet inconclusive
CSc1cccc(-n2cc(-c3ccc4c(c3)OCO4)[nH]c2=O)c1	Cruzain inh noDet 32µM
CN1CCN(c2cc(-c3ccc(N(C)C)cc3)ncn2)CC1	none
COc1ccc(N2C(=O)/C(=C/c3ccc([N+](=O)[O-])cc3)C=C2c2ccccc2)cc1	Cruzain inh noDet 16µM
Cc1[nH]c2c(Cl)cccc2c1CCN	none
COc1cc2c(cc1NC(=O)CSc1ccc(C)cc1)oc1ccccc12	none
Cn1c(=O)c2cc(C(=O)NCCCN3CCN(c4ccc(F)cc4)CC3)sc2c2ccccc21	none
O=C(COC(=O)c1ccc(Cl)c(S(=O)(=O)N2CCN(c3ccc(F)cc3)CC2)c1)Nc1cccc(Cl)c1	Cruzain inh noDet 13µM
Cc1cc(-c2cccs2)c2c(N)c(C(=O)c3ccc4c(c3)OCO4)sc2n1	Cruzain inh noDet 25µM
CSc1nc2ccccc2cc1/C=C(\C#N)c1ccccc1	none
CN(C)c1ccc(N)cc1	none
CSC(=[SH+])N=N/C(=C1/C=CC=CN1)c1ccccn1.[Cu][Br]	none
CC(=O)c1ccc(NC(=O)c2cc3c(=O)oc4ccc(C)cc4c3s2)cc1	none
CCN(CC)c1ccc(-c2nn3c(-c4n[nH]c5c4CCC5)nnc3s2)cc1	none
Cc1ccc(S(=O)(=O)N/N=C/c2ccc(OCC(=O)Nc3ccccc3Cl)cc2)cc1	Cruzain inh noDet 25µM
Cc1ccc(NC(=O)COC(=O)c2ccc3c(c2)C(=O)N(CCc2ccccc2)C3=O)c(C)c1	Cruzain inh noDet 25µM
Cc1ccc(-c2csc(NC(=S)NC(=O)/C=C/c3ccco3)n2)cc1	Cruzain inh noDet inconclusive
CN(C)c1ccc(CNC(=O)c2cccn2-c2nnc(N3CCCCC3)s2)cc1	none
CCOC(=O)[C@@H]1[C@@H]2c3ccccc3-c3ccccc3[C@H]2C[C@H]1O	none
COc1ccc(-c2csc(N3C(=N)SCC3=O)n2)cc1	Cruzain inh noDet inconclusive
Cc1[nH]c2c(ccc3ccccc32)c1C1C(CCN)C1(C)C (configuration not stated)	Cruzain inh noDet 10µM
CC1CCN(CC(=O)N2c3ccccc3Sc3cc4ccccc4cc32)CC1	none
COCCN1CN=C(Nc2nc3ccccc3s2)NC1	Cruzain Triton inconclusive, Cruzain inh noDet 16µM
CC(C)C1=Nc2cccc3cccc(c23)N1	none
COc1ccc(CNC(=O)CCCc2nnc3n(CCC(C)C)c(=O)c4sccc4n23)cc1	none
